Laboratory results taken from the supplement of paper PMC10849652.
Of roughly 7,900 targets only a part is listed; those with a hit were picked by preference. About 0.6% of all pairs of compound and target were hits.

Key:
Assay in all cases: log2 fold change, soluble protein after heating vs DMSO (PISA); higher = thermal stabilisation; K562 cells, 10 uM, 30 min; active = over 0.2 and 3.5 SD of the protein, either way, in both replicates (recomputed)
bafetinib = compound: Cc1ccc(NC(=O)c2ccc(CN3CC[C@H](N(C)C)C3)c(C(F)(F)F)c2)cc1Nc1nccc(-c2cncnc2)n1 [bafetinib]
In short: (§1)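 K562 cells at 2×10^6 cells/mL were exposed to 10 μM compound for 30 min, then aliquots were heated for 3 min across 48°C-58°C, pooled, and extracted in PBS containing 0.5% NP-40 at 4°C. The supernatant after 21,000xg for 90 min was taken as soluble protein and measured by TMTpro 16plex LC-MS/MS with channel sums equalised. Thermal stability is reported relative to control samples, with values from duplicates. Fold changes are given on a log2 scale.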

[1] = compound: Cc1cccc(CC(=O)N2CCc3c2ccc(-c2cn(C)c4ncnc(N)c24)c3F)n1
In short: as §1

nilotinib = compound: Cc1cn(-c2cc(NC(=O)c3ccc(C)c(Nc4nccc(-c5cccnc5)n4)c3)cc(C(F)(F)F)c2)cn1 [nilotinib]
In short: as §1

[2] = compound: Cc1nc(Nc2n[nH]c3c2CN(C(=O)N[C@H](CN(C)C)c2ccccc2)C3(C)C)c2sccc2n1
In short: as §1

dasatinib = compound: Cc1nc(Nc2ncc(C(=O)Nc3c(C)cccc3Cl)s2)cc(N2CCN(CCO)CC2)n1 [dasatinib]
In short: as §1

[3] = compound: Cc1ncc(-c2ccnc(Nc3ccc(S(C)(=O)=O)cc3)n2)n1C(C)C
In short: as §1

[4] = compound: Cn1cc(-c2ccc3c(c2)CCN3C(=O)Cc2cccc(C(F)(F)F)c2)c2c(N)ncnc21
In short: as §1

[5] = compound: Cn1cc(-c2ccc3nnc(C(F)(F)c4ccc5ncccc5c4)n3n2)cn1
In short: as §1

tipifarnib = compound: Cn1cncc1[C@@](N)(c1ccc(Cl)cc1)c1ccc2c(c1)c(-c1cccc(Cl)c1)cc(=O)n2C [tipifarnib]
In short: as §1

mubritinib = compound: FC(F)(F)c1ccc(/C=C/c2nc(COc3ccc(CCCCn4ccnn4)cc3)co2)cc1 [mubritinib]
In short: as §1

Measured: log2 fold change

PDCD6 (UniProt O75340)
inactive: bafetinib -0.11 | [1] -0.005 | nilotinib -0.071 | [2] 0.042 | dasatinib -0.021 | [3] -0.026 | [4] 0.027 | [5] 0.022 | tipifarnib -0.034 | mubritinib 0.009

POM121 (UniProt Q96HA1)
inactive: bafetinib -0.114 | [1] 0.012 | nilotinib 0.135 | [2] 0 | dasatinib -0.051 | [3] -0.177 | [4] -0.081 | [5] -0.063 | tipifarnib 0.021

PSMC1 (UniProt P62191)
Sequence of UniProt P62191 (P62191 whole entry, looked up): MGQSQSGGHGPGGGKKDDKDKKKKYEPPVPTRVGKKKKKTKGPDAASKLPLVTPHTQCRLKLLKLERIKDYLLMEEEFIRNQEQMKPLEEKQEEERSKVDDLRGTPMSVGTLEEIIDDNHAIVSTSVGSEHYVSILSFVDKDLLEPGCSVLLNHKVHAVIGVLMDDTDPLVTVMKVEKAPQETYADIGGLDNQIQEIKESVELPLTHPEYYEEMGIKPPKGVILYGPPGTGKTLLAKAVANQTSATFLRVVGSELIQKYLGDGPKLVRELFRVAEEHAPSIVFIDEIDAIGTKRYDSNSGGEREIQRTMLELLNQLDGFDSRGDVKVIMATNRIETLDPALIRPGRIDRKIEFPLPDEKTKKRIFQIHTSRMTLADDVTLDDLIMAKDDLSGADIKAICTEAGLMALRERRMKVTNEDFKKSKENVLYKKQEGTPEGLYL
inactive: bafetinib 0.065 | [1] 0.02 | nilotinib -0.025 | [2] 0.062 | dasatinib 0.036 | [3] -0.014 | [4] -0.082 | [5] 0 | tipifarnib 0.087 | mubritinib -0.015

PTMA (UniProt P06454)
Sequence of UniProt P06454 (P06454 whole entry, looked up): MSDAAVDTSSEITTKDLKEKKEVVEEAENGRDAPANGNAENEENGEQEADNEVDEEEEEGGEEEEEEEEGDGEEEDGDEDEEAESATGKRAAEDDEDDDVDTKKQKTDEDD
inactive: bafetinib -0.076 | [1] -0.047 | nilotinib 0.023 | [2] 0.001 | dasatinib -0.01 | [3] -0.031 | [4] 0.177 | [5] -0.147 | tipifarnib -0.02 | mubritinib 0.109

POLR2B (UniProt P30876)
inactive: bafetinib 0.024 | [1] -0.005 | nilotinib 0.079 | [2] 0.054 | dasatinib -0.055 | [4] -0.054 | [5] -0.006 | tipifarnib -0.029 | mubritinib -0.014
active: [3] 0.324

QKI (UniProt Q96PU8)
inactive: bafetinib -0.001 | [1] 0.058 | nilotinib -0.015 | [2] -0.105 | dasatinib -0.029 | [3] -0.093 | [4] -0.007 | [5] -0.036 | tipifarnib -0.015 | mubritinib 0.003

PMM2 (UniProt O15305)
active: nilotinib -0.291
inactive: bafetinib -0.098 | [1] 0.003 | [2] -0.054 | dasatinib -0.018 | [3] -0.015 | [4] 0.035 | [5] 0.013 | tipifarnib 0.018 | mubritinib 0.028

PDCD6IP (UniProt Q8WUM4)
Sequence of UniProt Q8WUM4 (Q8WUM4 whole entry, looked up): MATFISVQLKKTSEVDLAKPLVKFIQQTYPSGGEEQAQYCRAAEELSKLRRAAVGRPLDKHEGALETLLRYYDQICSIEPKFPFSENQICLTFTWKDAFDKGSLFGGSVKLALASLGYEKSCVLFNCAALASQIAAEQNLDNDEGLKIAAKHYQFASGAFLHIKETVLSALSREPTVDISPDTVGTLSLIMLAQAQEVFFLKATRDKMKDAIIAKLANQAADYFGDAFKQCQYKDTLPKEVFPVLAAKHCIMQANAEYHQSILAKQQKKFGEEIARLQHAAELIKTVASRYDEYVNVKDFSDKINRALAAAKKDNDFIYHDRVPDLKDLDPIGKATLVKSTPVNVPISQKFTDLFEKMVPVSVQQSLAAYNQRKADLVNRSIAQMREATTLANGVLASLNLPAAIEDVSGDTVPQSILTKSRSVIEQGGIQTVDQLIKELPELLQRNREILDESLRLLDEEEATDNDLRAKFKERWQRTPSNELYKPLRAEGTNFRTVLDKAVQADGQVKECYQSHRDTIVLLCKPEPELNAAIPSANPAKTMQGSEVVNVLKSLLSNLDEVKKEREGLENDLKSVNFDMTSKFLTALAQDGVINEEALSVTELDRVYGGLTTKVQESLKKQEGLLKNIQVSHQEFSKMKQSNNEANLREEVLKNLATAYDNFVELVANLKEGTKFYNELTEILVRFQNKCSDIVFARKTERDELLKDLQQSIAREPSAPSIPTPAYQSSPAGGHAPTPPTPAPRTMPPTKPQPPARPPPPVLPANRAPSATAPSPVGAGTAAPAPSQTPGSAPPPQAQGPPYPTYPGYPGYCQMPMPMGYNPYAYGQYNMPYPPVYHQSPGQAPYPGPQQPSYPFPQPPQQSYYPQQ
inactive: bafetinib 0.042 | [1] 0.157 | nilotinib -0.116 | [2] -0.205 | dasatinib -0.283 | [3] 0.069 | [4] 0.016 | [5] 0.068 | tipifarnib -0.221 | mubritinib 0.105

PRKD2 (UniProt M0R346)
inactive: bafetinib -0.147 | [1] -0.136

PBX2 (UniProt P40425)
Sequence of UniProt P40425 (P40425 whole entry, looked up): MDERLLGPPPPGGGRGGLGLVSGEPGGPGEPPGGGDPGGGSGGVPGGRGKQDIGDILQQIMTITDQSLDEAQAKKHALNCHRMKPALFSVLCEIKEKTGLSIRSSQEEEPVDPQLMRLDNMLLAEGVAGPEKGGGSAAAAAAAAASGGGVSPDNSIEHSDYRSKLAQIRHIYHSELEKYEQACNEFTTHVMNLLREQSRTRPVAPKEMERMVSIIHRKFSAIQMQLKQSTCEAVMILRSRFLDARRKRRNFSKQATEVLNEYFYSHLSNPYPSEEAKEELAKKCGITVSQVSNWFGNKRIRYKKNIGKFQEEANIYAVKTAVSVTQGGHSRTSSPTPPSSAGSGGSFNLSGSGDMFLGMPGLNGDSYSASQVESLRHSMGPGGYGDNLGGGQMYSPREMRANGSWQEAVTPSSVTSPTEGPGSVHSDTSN
inactive: bafetinib 0.019 | [1] 0.042 | nilotinib -0.057 | [2] -0.071 | dasatinib -0.202 | [3] -0.034 | [4] 0.013 | [5] -0.091 | tipifarnib -0.116 | mubritinib 0.027

PBK (UniProt Q96KB5)
Sequence of UniProt Q96KB5 (Q96KB5 whole entry, looked up): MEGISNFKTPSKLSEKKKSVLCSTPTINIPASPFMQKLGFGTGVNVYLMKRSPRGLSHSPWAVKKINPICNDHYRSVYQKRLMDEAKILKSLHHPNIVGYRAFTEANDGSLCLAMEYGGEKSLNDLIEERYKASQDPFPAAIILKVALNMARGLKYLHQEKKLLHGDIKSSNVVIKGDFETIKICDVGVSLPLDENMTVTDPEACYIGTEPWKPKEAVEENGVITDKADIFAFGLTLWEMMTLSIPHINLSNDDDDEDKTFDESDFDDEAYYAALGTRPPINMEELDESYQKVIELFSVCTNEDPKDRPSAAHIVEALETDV
inactive: bafetinib 0.064 | [1] 0.064 | nilotinib -0.053 | [2] -0.152 | dasatinib -0.084 | [3] 0.078 | [4] -0.004 | [5] 0.059 | tipifarnib -0.067 | mubritinib -0.06

POLR2G (UniProt P62487)
inactive: bafetinib -0.048 | [1] -0.038 | nilotinib 0.012 | [2] 0.188 | dasatinib 0.054 | [3] 0.202 | [4] 0.009 | [5] 0.002 | tipifarnib 0 | mubritinib 0.065

PCYT1A (UniProt P49585)
Sequence of UniProt P49585 (P49585 whole entry, looked up): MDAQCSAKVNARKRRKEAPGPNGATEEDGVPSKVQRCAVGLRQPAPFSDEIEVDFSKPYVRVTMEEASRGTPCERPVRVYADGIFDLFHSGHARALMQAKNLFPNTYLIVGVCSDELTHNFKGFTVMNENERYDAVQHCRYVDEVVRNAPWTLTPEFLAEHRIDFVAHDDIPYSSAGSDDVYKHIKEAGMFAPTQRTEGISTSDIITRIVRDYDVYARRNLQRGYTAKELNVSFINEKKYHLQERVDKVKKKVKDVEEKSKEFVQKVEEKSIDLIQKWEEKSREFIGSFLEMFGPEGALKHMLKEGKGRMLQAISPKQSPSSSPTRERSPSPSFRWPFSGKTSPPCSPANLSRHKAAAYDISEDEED
inactive: bafetinib -0.142 | [1] 0.035 | [2] -0.129 | dasatinib -0.185 | [3] -0.04 | [4] 0.033 | [5] 0.001 | tipifarnib 0.006 | mubritinib 0.176
active: nilotinib -1.47

PTP4A3 (UniProt O75365)
inactive: bafetinib 0.162

PCNT (UniProt O95613)
inactive: bafetinib -0.227 | [1] -0.324 | nilotinib -0.117 | [2] 0.045 | dasatinib 0.085 | [3] -0.002 | [4] -0.076 | [5] 0.107 | tipifarnib 0.127 | mubritinib -0.004

POMP (UniProt Q9Y244)
inactive: bafetinib -0.097 | [1] -0.101 | nilotinib 0.142 | [2] -0.093 | dasatinib 0.006 | [3] -0.092 | [4] 0.079 | [5] 0.156 | tipifarnib 0.116 | mubritinib 0.01

PLCG1 isoform 2 (UniProt P19174)
inactive: bafetinib -0.054 | [1] -0.08 | nilotinib -0.072 | [2] 0.079 | dasatinib -0.257 | [3] 0.024 | [4] 0.031 | [5] 0.005 | tipifarnib -0.144 | mubritinib 0.11

PDS5B (UniProt Q9NTI5)
inactive: bafetinib 0.041 | [1] -0.139 | nilotinib -0.314 | [2] 0.04 | dasatinib -0.244 | [3] -0.031 | [4] 0.038 | [5] 0.147 | tipifarnib 0.054 | mubritinib 0.127

PRKCG (UniProt P05129)
inactive: bafetinib -0.012 | [1] 0.067 | nilotinib 0.019 | [2] -0.385 | dasatinib 0.022 | [3] 0.018 | [4] 0.015 | [5] -0.132 | tipifarnib -0.095 | mubritinib 0.047

PRKAR1A (UniProt P10644)
Sequence of UniProt P10644 (P10644 whole entry, looked up): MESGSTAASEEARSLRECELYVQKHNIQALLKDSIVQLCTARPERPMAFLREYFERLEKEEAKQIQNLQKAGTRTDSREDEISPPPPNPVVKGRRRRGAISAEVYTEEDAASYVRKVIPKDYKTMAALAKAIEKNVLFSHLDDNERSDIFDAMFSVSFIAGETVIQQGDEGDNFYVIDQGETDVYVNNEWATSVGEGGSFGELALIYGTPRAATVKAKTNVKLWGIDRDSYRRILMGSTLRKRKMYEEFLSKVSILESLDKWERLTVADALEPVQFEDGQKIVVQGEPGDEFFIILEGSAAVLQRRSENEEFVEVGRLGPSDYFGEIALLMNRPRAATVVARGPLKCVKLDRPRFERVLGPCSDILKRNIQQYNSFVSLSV
inactive: bafetinib 0.232 | [1] -0.006 | nilotinib 0.12 | [2] 0.195 | dasatinib -0.046 | [3] 0.152 | [4] 0 | [5] 0.281 | tipifarnib 0.231 | mubritinib -0.169

PRMT8 (UniProt Q9NR22)
inactive: bafetinib 0.002 | [1] 0.032 | nilotinib -0.036 | [2] 0.048 | dasatinib -0.064 | [3] 0.02 | [4] 0.064 | [5] -0.066 | tipifarnib -0.136 | mubritinib 0.035

PIP4P1 isoform 2 (UniProt Q86T03)
Sequence of UniProt Q86T03 (Q86T03 whole entry, looked up): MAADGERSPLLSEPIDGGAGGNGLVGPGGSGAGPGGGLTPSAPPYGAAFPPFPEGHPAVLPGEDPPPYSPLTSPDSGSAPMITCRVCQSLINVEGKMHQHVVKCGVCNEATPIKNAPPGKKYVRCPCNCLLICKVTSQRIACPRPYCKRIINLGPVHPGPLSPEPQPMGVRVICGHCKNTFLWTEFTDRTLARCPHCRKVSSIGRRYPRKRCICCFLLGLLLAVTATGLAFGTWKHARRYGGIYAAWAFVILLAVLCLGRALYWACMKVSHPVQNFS
inactive: bafetinib -0.044 | [1] 0.102 | nilotinib 0.031 | [2] -0.004 | dasatinib 0.051 | [3] -0.016 | [4] -0.158 | [5] 0.01 | tipifarnib 0.112 | mubritinib -0.037

PDSS2 (UniProt Q86YH6)
Sequence of UniProt Q86YH6 (Q86YH6 whole entry, looked up): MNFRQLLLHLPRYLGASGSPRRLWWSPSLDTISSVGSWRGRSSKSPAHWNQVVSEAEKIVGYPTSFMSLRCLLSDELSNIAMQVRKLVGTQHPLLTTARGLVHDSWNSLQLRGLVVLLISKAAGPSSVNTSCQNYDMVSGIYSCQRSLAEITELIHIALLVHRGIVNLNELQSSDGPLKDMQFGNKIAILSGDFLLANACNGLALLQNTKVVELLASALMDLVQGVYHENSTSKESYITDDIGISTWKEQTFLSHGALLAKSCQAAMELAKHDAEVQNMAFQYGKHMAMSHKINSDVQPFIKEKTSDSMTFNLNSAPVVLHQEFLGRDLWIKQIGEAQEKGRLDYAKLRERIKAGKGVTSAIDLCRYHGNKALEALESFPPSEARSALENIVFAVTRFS
inactive: bafetinib 0.077 | [1] 0.048 | nilotinib 0.029 | [2] 0.163 | dasatinib 0.06 | [3] -0.154 | [4] 0.052 | [5] 0.02 | tipifarnib -0.095

PCLAF (UniProt Q15004)
inactive: bafetinib -0.015 | [1] -0.1 | nilotinib -0.027 | [2] 0.105 | dasatinib 0.065 | [3] -0.081 | [4] -0.112 | [5] -0.069 | tipifarnib -0.019 | mubritinib -0.095

PLBD2 (UniProt Q8NHP8)
inactive: bafetinib -0.173 | [1] -0.056 | nilotinib -0.011 | [2] 0.024 | dasatinib -0.013 | [3] -0.052 | [4] 0.017 | [5] 0.044 | tipifarnib 0.093 | mubritinib 0.056

PPOX (UniProt P50336)
Sequence of UniProt P50336 (P50336 whole entry, looked up): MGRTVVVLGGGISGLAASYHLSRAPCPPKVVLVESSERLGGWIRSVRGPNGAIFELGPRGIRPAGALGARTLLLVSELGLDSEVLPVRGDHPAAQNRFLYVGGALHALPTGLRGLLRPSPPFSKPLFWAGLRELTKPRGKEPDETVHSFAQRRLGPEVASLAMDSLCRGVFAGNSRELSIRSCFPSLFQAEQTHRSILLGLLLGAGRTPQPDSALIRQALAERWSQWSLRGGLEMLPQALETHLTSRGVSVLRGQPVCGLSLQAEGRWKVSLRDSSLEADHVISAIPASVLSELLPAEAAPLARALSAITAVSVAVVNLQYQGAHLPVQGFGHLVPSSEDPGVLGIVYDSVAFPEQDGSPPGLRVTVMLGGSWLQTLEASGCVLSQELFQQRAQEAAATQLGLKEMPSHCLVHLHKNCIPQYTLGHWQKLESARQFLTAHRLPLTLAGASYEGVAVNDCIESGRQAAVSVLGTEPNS
inactive: bafetinib -0.031 | [1] -0.013 | nilotinib 0.494 | [2] 0.027 | dasatinib 0.208 | [3] -0.015 | [4] 0.192 | [5] 0.086 | tipifarnib 0.08 | mubritinib 0

PYGL (UniProt P06737)
Sequence of UniProt P06737 (P06737 whole entry, looked up): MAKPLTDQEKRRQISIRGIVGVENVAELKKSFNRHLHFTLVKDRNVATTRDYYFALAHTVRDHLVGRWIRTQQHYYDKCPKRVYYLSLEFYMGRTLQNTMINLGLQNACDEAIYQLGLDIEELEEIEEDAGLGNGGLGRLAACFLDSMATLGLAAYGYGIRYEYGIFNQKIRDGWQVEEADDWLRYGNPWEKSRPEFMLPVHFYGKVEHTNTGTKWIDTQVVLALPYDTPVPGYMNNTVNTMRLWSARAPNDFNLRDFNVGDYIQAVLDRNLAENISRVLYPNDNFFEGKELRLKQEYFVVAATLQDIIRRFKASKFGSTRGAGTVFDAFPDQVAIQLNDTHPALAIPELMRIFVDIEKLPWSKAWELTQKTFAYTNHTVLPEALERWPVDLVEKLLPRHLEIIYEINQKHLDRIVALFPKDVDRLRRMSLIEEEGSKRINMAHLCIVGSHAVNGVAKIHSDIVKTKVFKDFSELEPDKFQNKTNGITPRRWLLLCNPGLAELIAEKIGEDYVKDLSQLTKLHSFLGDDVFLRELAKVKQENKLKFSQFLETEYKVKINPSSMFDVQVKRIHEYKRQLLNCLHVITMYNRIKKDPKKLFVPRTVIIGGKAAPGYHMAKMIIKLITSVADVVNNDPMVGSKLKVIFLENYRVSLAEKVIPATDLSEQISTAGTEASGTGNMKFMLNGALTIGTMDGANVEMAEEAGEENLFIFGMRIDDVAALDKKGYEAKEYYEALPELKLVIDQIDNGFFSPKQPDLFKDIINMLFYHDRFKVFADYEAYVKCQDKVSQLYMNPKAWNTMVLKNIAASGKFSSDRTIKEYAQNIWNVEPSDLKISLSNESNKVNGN
inactive: bafetinib -0.218 | [1] 0.006 | nilotinib -0.202 | [2] 0.036 | dasatinib -0.027 | [3] -0.035 | [4] 0.001 | [5] -0.005 | tipifarnib 0.016 | mubritinib 0.052

PEA15 isoform 2 (UniProt Q15121)
inactive: bafetinib -0.077 | [1] -0.008 | nilotinib 0 | dasatinib -0.026 | [3] -0.004 | [4] 0.036 | [5] 0.021 | tipifarnib 0.04 | mubritinib 0.054
active: [2] -0.4

POLR1A (UniProt O95602)
inactive: bafetinib -0.11 | [1] 0.004 | nilotinib -0.051 | [2] 0.046 | dasatinib 0.046 | [3] -0.003 | [4] -0.16 | [5] -0.057 | tipifarnib 0.019 | mubritinib 0.069
